H9c2 TAG inh = triacylglycerol accumulation inhibition; H9c2 cells, Nile Red lipid (TAG) fluorescence; cells loaded with 200 µM oleic acid; inhibition, % at 12.5 µM; hit rate 0.66% among 230,000;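 active = pattern-corrected inhibition of lipid staining of at least 50% with the nuclear-stain viability signal not falling by more than 50%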;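 also: 0% = DMSO wells and 100% = triacsin C control wells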
Jurkat NFkB inh = lowers PMA/ionomycin-induced NF-kB signal in Jurkat cells; inhibition, % at 4 µM; PMA/ionomycin-induced NF-kB luciferase reporter, luminescence; hit rate 0.53% among 330,000; in the data active = inhibition above about 50%
H9c2 protect = myocardial damage modulation in H9c2 cells | H9c2 cardiomyocytes, H2O2 injury protection, ATPLite, 2 h | protection from H2O2 cell death, % at 20 µM | hit rate 0.63% among 360,000 | AID 588492;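 active = compounds giving at least 50% protection of heart cells from peroxide-induced death in the single-dose screen, raw or plate-pattern-corrected value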;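 also: 0% = DMSO wells with peroxide and 100% = DMSO wells without peroxide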
COUP-TFII inh = NR2F2 (human) inhibition, primary screen; HEK293T NGFI-A luciferase reporter, luminescence; inhibition, % at 8.6 µM; hit rate 0.7% among 370,000; AID 686940;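 active = inhibition above a per-plate cutoff, mean inhibition of test wells between control levels plus 3 SD, cut at about 38% in these data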;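 also: cells cotransfected with COUP-TFII expression vector driving the NGFI-A reporter; 0% = median of COUP-TF2 test wells and 100% = reporter-only cells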
Target sequence (P24468 whole entry, looked up): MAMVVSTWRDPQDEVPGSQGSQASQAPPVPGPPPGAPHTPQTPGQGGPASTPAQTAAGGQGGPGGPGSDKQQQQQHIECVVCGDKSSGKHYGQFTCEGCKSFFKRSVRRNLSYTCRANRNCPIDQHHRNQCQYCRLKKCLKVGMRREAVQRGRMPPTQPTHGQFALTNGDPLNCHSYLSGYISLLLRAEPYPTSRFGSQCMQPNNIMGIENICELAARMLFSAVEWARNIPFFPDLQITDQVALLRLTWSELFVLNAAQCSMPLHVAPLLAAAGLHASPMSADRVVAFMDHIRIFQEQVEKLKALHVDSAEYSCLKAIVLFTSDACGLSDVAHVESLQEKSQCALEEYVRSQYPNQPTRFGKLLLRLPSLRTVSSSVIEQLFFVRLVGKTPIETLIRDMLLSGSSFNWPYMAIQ
Gli-Sufu antag = antagonists of Gli-Sufu signaling; Sufu-KO-LIGHT fibroblasts, Gli luciferase reporter luminescence; inhibition, % at 5 µM; hit rate 0.74% among 340,000;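 active = inhibition above about 55%, limit read from the data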;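 also: 0% = DMSO-treated cells and 100% = wells with medium but no cells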
697 NFkB inh = lowers PMA/ionomycin-induced NF-kB signal in 697 B cells. 697 B-cell NF-kB luciferase reporter, 16 h. inhibition, % at 4 µM. hit rate 0.33% among 330,000; in the data active = inhibition above about 35%
The depositor's hits bear a star; x = no result given. Only some compounds are listed: those with a hit (about 2.6% of all), similar ones and a draw of the others.

SMILES	H9c2 TAG inh	Jurkat NFkB inh	H9c2 protect	COUP-TFII inh	Gli-Sufu antag	697 NFkB inh
O=C(NCCc1ccccc1)OCc1cn(Cc2ccccc2F)nn1	x	x	x	2	x	x
CCOC(=O)c1cccc(NC(=O)CN(C)S(=O)(=O)c2cc(OC)ccc2OC)c1	x	x	x	9	x	x
CCCCCCCCN1C(=O)[C@@H](CC(=O)N2CCCCC2)C[C@@]2(C(=O)OC)C1=C[C@H](C1CCCC1)O[C@@H]2C	x	x	x	2	x	x
COc1cc(C(=O)N=c2sc3c(C)ccc(OC)c3n2C)cc(OC)c1OC	-1	28	30	-2	-22	-49
CC1(C)CC(NCCN2CCN(C3=CC(=C(C#N)C#N)CC(C)(C)C3)CC2)=CC(=C(C#N)C#N)C1	4	3	56*	7	17	0
CC(=NNC(=S)N1CCN(C2CCCCCC2)CC1)c1ccccn1	77	x	19	32	65*	x
O=C(NC1CCCCN(Cc2ccc(Cl)cc2)C1=O)c1ccc(Cl)cc1Cl (stereo not drawn)	x	x	x	-7	x	x
COc1c(C(C)(C)C)cc(S(=O)(=O)N2c3ccccc3C[C@H]2C)cc1C(C)(C)C	x	x	x	13	x	x
COc1ccccc1-c1cc(C(F)(F)F)nc(S(=O)(=O)CCCC(=O)N2CCCCC2C)n1 (stereo not drawn)	67*	-9	-32	-2	-8	-24
Nc1nc(CCl)nc(Nc2ccc3ccccc3c2)n1	79*	x	2	-35	-6	x
Cc1ccccc1NC(=O)c1nc(S(C)(=O)=O)ncc1Cl	68*	6	-18	12	1	-19
COc1ccc(S[C@]2(C(=O)N3CCCC3)CC(=O)N(C(=O)c3ccccc3)[C@@H]2c2ccc(OC)cc2)cc1	x	x	x	16	x	x
O=C(Nc1ccccc1Cl)OC1CC2CC1[C@H]1CCCCN1[C@H]2Cc1ccccc1 (stereo partly drawn)	x	x	x	-24	x	x
COc1ccc(N=c2oc3c(OC)cccc3cc2C(=O)NCc2ccco2)cc1OC	x	1	52*	x	9	23
COc1ccccc1OCCSc1nc2ccccc2c(=O)[nH]1	x	-14	66*	-4	0	-67
CS(=O)(=O)c1ccc(-c2cnc3c(NC=O)cc(-c4ccsc4)cn23)cc1	27	x	81*	2	x	x
Cc1ccc(NC(=O)OCCCN2C(=O)CCC23CCC(C)CC3)cc1C (stereo not drawn)	x	x	x	-18	x	x
Cc1cc(SCC(=O)N/N=C/c2ccc(O)c(O)c2)c(C)cc1Br	5	6	54*	2	18	-36
CCN(CC)CCCNC(=O)c1cc2c(-c3ccc(Cl)cc3)nn(C)c2s1	17	-27	-1	5	2	-18
COc1cc(NC(=O)c2ccco2)c(OC)cc1NC(=O)Nc1cccc(Cl)c1	x	-7	65*	7	17	-18
CCCC(=O)NC(NC(=S)Nc1c(C)n(C)n(-c2ccccc2)c1=O)C(Cl)(Cl)Cl (stereo not drawn)	-1	-10	-8	2	2	8
COc1ccc(-c2cc(C(=O)O)c3c(C)nn(-c4ccccn4)c3n2)cc1	x	2	x	5	-1	6
CN(C(=O)CSc1nc2c(c(=O)[nH]1)CCCC2)C1CCCCC1	x	15	63*	-29	3	23
O=C(COc1ccc(F)cc1Cl)Nc1nc(-c2ccccn2)cs1	12	-2	61*	-8	x	-5
C=CCNC(=O)Nc1ccc2c(c1)[C@]1(CC(=O)N(CC(C)C)C1c1ccccc1)C(=O)N2C (stereo partly drawn)	x	x	x	4	x	x
SMILES	H9c2 TAG inh	Jurkat NFkB inh	H9c2 protect	COUP-TFII inh	Gli-Sufu antag	697 NFkB inh
COc1ccc(NC(=O)c2cc3c(=O)n(C)c4ccccc4c3n2C)cc1OC	20	-12	50*	-13	20	30
O=[N+]([O-])c1cc(-c2csc(NCCc3nc4cc(C(F)(F)F)ccc4n3CCCO)n2)ccc1Cl	12	2	-12	-4	7	12
CCc1ccccc1NC(=O)Nc1cccn(Cc2ccccc2F)c1=O	14	8	-5	10	-9	17
NC(=O)c1cccc(-c2ccnc3c2CC(C(=O)NCc2ccc(F)c(F)c2)O3)c1 (stereo not drawn)	5	x	41	16	x	x
COc1ccc(/C=N/NC(=O)c2ccn[nH]2)cc1COc1ccc(Cl)cc1	-11	12	63*	-19	-5	-11
C#CCNC(=O)C[C@H]1C[C@@]2(C(=O)OC)C(=C[C@H](C(C)(C)C)O[C@@H]2C)N(CCC2=CCCCC2)C1=O	x	x	x	26	x	x
